Data reported in PubChem BioAssay (Tox21).
Records with an inconclusive call do not appear. Calls of active or inactive are those of the source. Unless noted, calls come from the whole dose curve; as a rule, active = well fitted curve in the direction sought with a large enough effect in the repeat runs; inconclusive = weak or mixed curves; inactive = no such curve, though single readings can be large; an effect the other way counts as inactive or inconclusive. Where a SMILES comes first, the peptide text is derived from it. [ ]: non-standard residue; d: D form. pGlu = O=C1CC[C@@H](C(=O)O)N1

Columns and labels:
[1] = biological target: Estrogen receptor beta (Homo sapiens) (UniProt Q92731); assay: qHTS assay to identify small molecule agonists of the estrogen receptor beta (ER-beta) signaling pathway (AID 1259377; active = well fitted activation curve with a large enough effect in the signal ratio in the repeat runs, not every such curve was filed as active; the % refers to the signal ratio)
Estrogen receptor beta (Homo sapiens), sequence (Q92731 whole entry, looked up): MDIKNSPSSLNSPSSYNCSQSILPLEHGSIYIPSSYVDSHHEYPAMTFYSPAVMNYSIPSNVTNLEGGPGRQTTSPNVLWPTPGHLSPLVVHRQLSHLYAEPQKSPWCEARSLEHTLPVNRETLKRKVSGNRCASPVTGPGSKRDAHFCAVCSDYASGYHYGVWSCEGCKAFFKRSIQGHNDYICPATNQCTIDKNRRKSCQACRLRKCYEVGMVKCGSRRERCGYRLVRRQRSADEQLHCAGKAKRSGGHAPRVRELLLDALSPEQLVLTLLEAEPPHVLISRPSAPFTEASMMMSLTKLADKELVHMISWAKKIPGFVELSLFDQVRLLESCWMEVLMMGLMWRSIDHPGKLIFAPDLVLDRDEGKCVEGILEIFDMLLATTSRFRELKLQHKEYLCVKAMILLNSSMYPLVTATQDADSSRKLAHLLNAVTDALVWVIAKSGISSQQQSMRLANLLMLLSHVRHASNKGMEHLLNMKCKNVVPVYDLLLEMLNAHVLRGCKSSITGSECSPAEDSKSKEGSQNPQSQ
Outline: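 A UAS-controlled beta-lactamase reporter in ER-beta-UAS-bla HEK293T cells reports receptor activation. Compounds act for 16 hr at 37C in 2% charcoal-stripped serum, and a FRET substrate is read by fluorescence after 2 hours.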

[2] = biological target: Estrogen receptor beta (Homo sapiens) (UniProt Q92731); assay: qHTS assay to identify small molecule antagonists of the estrogen receptor beta (ER-beta) signaling pathway (AID 1259378; active = well fitted inhibition curve with a large enough effect in the signal ratio in the repeat runs, not every such curve was filed as active; the % refers to the signal ratio)
Outline: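 ER-beta-UAS-bla HEK293T (GripTite) cells in 2% charcoal-stripped FBS medium were preincubated 6 hr at 37C, dosed with compound, then stimulated with 1 nM E2 (final) for 16 hr; beta-lactamase reporter read by B/G FRET fluorescence after 2 hr substrate loading.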

[3] = qHTS assay to identify small molecule agonists of the androgen receptor (AR) signaling pathway in the presence of an antagonist - cell viability counter screen (AID 1259379);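 note: MDA-kb2 human breast cancer cells carrying an MMTV luciferase reporter; series mostly up to about 92 µM; nearly all actives have a fitted effect of over 25% in size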
Outline: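 Viability counter screen: CellTiter-Fluor fluorescence, measured in the same wells as the luciferase read-out. MDA-kb2 cells, 3,000/well, with nilutamide at 3.0uM final and compounds at 15 concentrations, 16 hr at 37C, 0% CO2.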

[4] = qHTS assay to identify small molecule agonists of the estrogen receptor beta (ER-beta) signaling pathway - cell viability counter screen (AID 1259380); note: nearly all actives have a fitted effect of over 30% in size
Outline: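 Luminescence read-out (CellTiter-Glo, 30 min, room temp) taken in the same wells as the beta-lactamase reporter assay; ER-beta-UAS-bla HEK293T cells exposed to DMSO-dissolved compounds for 16 hr at 37C in 2% charcoal-stripped FBS medium.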

[5] = biological target: Androgen receptor (Homo sapiens) (UniProt P10275); assay: qHTS assay to identify small molecule agonists of the androgen receptor (AR) signaling pathway in the presence of an antagonist (AID 1259381; calls by dose curve; note: nearly all actives have a fitted effect of over 15% in size)
Androgen receptor (Homo sapiens), sequence (P10275 whole entry, looked up): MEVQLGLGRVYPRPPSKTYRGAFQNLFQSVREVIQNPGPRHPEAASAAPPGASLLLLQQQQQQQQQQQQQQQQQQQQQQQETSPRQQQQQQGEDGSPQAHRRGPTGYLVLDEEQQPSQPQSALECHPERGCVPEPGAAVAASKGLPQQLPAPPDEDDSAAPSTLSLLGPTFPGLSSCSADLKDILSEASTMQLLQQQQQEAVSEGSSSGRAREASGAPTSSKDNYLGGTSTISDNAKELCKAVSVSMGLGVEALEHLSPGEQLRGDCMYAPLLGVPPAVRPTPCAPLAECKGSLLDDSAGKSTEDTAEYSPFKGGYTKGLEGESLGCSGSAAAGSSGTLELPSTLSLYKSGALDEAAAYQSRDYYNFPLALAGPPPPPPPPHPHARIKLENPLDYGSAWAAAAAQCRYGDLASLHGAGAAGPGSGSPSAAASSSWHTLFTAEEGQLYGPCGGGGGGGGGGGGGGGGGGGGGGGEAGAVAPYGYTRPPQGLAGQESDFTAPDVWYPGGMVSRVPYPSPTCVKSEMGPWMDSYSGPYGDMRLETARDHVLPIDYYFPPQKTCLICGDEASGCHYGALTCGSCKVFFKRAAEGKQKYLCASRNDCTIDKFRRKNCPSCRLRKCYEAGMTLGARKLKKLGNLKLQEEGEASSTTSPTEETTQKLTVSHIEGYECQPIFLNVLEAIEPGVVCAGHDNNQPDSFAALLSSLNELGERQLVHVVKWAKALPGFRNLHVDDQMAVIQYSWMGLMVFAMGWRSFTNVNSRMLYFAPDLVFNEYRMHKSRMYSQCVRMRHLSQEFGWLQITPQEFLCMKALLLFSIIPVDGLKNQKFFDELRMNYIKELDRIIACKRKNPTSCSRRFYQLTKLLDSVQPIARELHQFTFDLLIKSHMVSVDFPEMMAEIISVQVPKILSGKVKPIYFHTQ
Outline: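 Luciferase read-out (ONE-Glo, 30min room temperature) in MDA-kb2 MMTV-reporter cells; agonist mode run in presence of AR antagonist nilutamide, 3.0uM final. Compounds tested as 15-point series, 16hr exposure at 37C, 0% CO2.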

[6] = qHTS assay to identify small molecule antagonists of the estrogen receptor beta (ER-beta) signaling pathway - cell viability counter screen (AID 1259382); note: series mostly up to about 92 µM; nearly all actives have a fitted effect of over 55% in size
Outline: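 Luminescent ATP read-out (CellTiter-Glo, 30 min, RT) taken in the same wells as the bla reporter assay. HEK293T ER-beta-UAS-bla cells in 2% charcoal-stripped FBS were exposed to compounds with 1nM E2 for 16 hr at 37C.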

[7] = biological target: Estrogen receptor (Homo sapiens) (UniProt P03372); assay: qHTS assay to identify small molecule agonists of the estrogen receptor alpha (ER-alpha) signaling pathway in the presence of an antagonist (AID 1259383; calls by dose curve; note: top concentration of the series differs between compounds; nearly all actives have a fitted effect of over 15% in size)
Estrogen receptor (Homo sapiens), sequence (P03372 whole entry, looked up): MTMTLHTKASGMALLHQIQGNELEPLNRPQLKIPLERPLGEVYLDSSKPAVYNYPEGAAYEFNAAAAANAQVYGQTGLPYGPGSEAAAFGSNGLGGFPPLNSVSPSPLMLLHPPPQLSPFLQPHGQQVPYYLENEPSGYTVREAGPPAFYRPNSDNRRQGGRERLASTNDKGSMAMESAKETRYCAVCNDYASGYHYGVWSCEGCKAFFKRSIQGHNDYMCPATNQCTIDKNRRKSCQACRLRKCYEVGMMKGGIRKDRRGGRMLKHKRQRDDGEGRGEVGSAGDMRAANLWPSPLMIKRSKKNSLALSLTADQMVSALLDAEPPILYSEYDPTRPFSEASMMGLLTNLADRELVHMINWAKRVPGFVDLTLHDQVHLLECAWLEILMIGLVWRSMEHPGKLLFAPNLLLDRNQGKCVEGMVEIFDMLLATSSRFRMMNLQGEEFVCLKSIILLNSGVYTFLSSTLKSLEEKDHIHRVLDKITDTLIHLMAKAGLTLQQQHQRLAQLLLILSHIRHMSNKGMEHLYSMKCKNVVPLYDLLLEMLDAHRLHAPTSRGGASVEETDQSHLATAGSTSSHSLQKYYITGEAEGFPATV
Outline: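 Luciferase luminescence (ONE-Glo, 30min at room temperature) measured in VM7Luc4E2 cells after 22hr compound exposure at 15 concentrations, with 10.0nM ICI-182,780 final present; cells express endogenous ER-alpha and carry four EREs upstream of luciferase.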

[8] = qHTS assay to identify small molecule agonists or antagonists of the thyroid stimulating hormone receptor (TSHR) signaling pathway - wild type cell line counter screen (AID 1259384; calls by dose curve)
Outline: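 Wild-type HEK293 cells were plated 18 h at 37 C/5% CO2, pin-dosed with compound plus Ro20-1724 medium, held 30 min at room temperature, then given cAMP-d2 and anti-cAMP-cryptate; fluorescence was read after 1 h. Fifteen concentrations, triplicate.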

[9] = biological target: Thyrotropin receptor (Homo sapiens) (UniProt P16473); assay: qHTS assay to identify small molecule antagonists of the thyroid stimulating hormone receptor (TSHR) signaling pathway (AID 1259385; calls by dose curve; note: nearly all actives have a fitted effect of over 20% in size)
Thyrotropin receptor (Homo sapiens), sequence (P16473 whole entry, looked up): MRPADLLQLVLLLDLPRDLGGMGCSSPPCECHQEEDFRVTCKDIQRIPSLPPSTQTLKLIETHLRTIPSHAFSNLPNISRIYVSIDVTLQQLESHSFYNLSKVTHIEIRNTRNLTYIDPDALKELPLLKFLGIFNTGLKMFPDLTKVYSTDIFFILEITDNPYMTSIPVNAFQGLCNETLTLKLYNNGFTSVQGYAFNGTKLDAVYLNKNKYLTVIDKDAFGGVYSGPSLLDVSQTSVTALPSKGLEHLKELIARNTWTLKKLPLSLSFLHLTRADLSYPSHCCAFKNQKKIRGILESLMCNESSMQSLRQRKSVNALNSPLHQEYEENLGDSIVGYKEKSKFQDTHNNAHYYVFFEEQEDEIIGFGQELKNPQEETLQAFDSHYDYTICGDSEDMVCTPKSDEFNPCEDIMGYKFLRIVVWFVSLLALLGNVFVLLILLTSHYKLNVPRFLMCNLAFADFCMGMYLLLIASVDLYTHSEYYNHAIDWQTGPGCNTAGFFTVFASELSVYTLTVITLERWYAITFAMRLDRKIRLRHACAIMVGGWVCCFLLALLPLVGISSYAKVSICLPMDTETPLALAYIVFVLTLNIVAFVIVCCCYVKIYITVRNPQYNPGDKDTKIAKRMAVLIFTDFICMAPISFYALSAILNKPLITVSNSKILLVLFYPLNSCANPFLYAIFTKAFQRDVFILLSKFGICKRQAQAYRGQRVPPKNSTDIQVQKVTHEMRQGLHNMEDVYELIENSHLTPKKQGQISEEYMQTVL
Outline: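 TSHR-HEK293 cells were plated and held 18 h at 37C/5% CO2, then given compound plus Ro20-1724 and stimulated with TSH at 1.5 ng/mL final. After 30 min at room temperature, cAMP was detected with cAMP-d2/anti-cAMP-cryptate (1 h) by fluorescence.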

[10] = qHTS assay to identify small molecule agonists of the estrogen receptor alpha (ER-alpha) signaling pathway in the presence of an antagonist - cell viability counter screen (AID 1259386);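 note: series mostly up to about 92 µM; cells exposed to compounds for 22 h at 37 °C before the viability read; nearly all actives have a fitted effect of over 30% in size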
Outline: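 Read-out: CellTiter-Fluor fluorescence after 1hr reagent incubation, measured in the same wells as the luciferase readout. VM7Luc4E2 cells were exposed to 15 compound concentrations with 10.0nM ICI-182,780 for 22hr at 37C.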

[11] = biological target: Progesterone receptor (Homo sapiens) (UniProt P06401); assay: qHTS assay to identify small molecule antagonists of the progesterone receptor (PR) signaling pathway (AID 1346795; active = well fitted inhibition curve with a large enough effect in the signal ratio in the repeat runs, not every such curve was filed as active; the % refers to the signal ratio)
Progesterone receptor (Homo sapiens), sequence (P06401 whole entry, looked up): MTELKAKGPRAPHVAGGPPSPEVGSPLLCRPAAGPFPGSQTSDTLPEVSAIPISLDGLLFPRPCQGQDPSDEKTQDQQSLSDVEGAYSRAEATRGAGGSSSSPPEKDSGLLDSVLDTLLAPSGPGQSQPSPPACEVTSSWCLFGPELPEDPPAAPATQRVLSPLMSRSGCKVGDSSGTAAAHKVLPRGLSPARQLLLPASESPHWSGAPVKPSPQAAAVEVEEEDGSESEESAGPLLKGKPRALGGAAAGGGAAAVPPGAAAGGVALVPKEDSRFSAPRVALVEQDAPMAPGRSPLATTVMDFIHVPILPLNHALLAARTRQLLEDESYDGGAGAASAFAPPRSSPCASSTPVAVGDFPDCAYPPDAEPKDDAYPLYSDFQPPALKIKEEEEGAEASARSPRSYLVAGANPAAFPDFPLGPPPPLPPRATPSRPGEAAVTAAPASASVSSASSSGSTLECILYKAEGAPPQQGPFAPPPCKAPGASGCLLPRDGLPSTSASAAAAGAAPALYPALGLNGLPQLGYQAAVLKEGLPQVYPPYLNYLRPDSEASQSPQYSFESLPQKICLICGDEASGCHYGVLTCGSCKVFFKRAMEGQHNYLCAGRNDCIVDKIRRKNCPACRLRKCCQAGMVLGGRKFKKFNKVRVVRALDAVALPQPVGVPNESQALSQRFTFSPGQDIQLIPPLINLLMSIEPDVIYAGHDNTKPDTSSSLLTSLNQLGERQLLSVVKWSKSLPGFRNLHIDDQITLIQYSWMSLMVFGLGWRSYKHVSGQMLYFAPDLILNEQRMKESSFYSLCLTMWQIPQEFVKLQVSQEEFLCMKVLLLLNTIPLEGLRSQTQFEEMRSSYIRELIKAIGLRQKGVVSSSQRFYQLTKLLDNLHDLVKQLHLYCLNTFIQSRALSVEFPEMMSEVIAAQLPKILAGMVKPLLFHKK
Outline: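 HEK293T PR-UAS-bla reporter cells in charcoal-stripped serum (2%) received compound after a 6 hr settling period, followed by R5020 agonist at 1 nM final; 16 hr incubation preceded the FRET substrate step and fluorescence measurement.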

[12] = qHTS assay to identify small molecule antagonists of the progesterone receptor (PR) signaling pathway - cell viability counter screen (AID 1346798); note: series mostly up to about 92 µM; nearly all actives have a fitted effect of over 50% in size
Outline: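 Same-well multiplex: after 16 hr at 37C with compound and R5020 stimulation, HEK293T cells carrying a UAS-bla reporter received LiveBLAzer substrate (2 hr RT), then CellTiter-Glo (30 min RT) for luminescent viability.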

[13] = qHTS assay to identify small molecule antagonists of the TGF-beta/Smad signaling pathway - cell viability counter screen (AID 1346824); note: nearly all actives have a fitted effect of over 50% in size
Outline: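 SBE-bla HEK 293T cells were plated overnight at 37 C, then given compounds in DMSO plus TGF-beta1 (added as 0.25 ng/mL solution) for 5 hr. After the bla read, CellTiter-Glo was added to the same wells and luminescence read after 30 min at room temperature.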

[14] = qHTS assay to identify small molecule agonists of the TGF-beta/Smad signaling pathway - cell viability counter screen (AID 1346829); note: top concentration of the series differs between compounds; nearly all actives have a fitted effect of over 45% in size
Outline: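 Cytotoxicity counter screen: CellTiter-Glo luminescence (30 min, room temperature) measured in the SBE-bla HEK 293T reporter wells after 5 hr compound treatment at 37 C and the 2 hr substrate step.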

[15] = qHTS assay to identify small molecule agonists of the TGF-beta/Smad signaling pathway (AID 1346859; active = well fitted activation curve with a large enough effect in the signal ratio in the repeat runs, not every such curve was filed as active; the % refers to the signal ratio; note: series mostly up to about 77 µM)
Outline: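 Smad-responsive beta-lactamase reporter cells (HEK 293T) received compounds from DMSO stocks after overnight attachment, were incubated 5 hr, then treated 2 hr with FRET substrate before dual-emission fluorescence measurement (405 nm excitation).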

[16] = biological target: Thyrotropin-releasing hormone receptor (Homo sapiens) (UniProt P34981); assay: qHTS assay to identify small molecule agonists of the thyrotropin-releasing hormone receptor (TRHR) signaling pathway (AID 1346891; calls by dose curve;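 note: HEK293 cells expressing TRHR with calcium dye readout; series mostly up to about 58 µM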)
Thyrotropin-releasing hormone receptor (Homo sapiens), sequence (P34981 whole entry, looked up): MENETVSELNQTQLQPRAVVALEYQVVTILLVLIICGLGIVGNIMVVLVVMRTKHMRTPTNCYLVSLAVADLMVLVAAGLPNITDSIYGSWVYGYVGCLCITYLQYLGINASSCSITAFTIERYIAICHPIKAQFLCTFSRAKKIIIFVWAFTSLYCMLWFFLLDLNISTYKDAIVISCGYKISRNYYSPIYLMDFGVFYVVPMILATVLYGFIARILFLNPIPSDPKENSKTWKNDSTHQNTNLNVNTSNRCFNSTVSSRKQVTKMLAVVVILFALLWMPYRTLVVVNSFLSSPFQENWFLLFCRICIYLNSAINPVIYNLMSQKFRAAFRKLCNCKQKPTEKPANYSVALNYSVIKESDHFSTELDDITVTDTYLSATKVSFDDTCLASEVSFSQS
Outline: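 Agonist-mode calcium mobilisation screen: TRHR-transfected HEK293 cells cultured overnight (18 h), dye-loaded for 2 h at 37 °C, exposed to compounds, and monitored by fluorescence for 3 min.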

[17] = biological target: Progesterone receptor (Homo sapiens) (UniProt P06401); assay: qHTS assay to identify small molecule agonists of the progesterone receptor (PR) signaling pathway (AID 1346784; calls by dose curve; note: nearly all actives have a fitted effect of over 30% in size)
Outline: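 Agonist mode, quantitative HTS format in a HEK 293T line expressing a UAS-controlled beta-lactamase reporter; 16 hr compound exposure at 37C in 2% charcoal-stripped FBS, then LiveBLAzer B/G FRET fluorescence.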

[18] = qHTS assay to identify small molecule agonists of the progesterone receptor (PR) signaling pathway - cell viability counter screen (AID 1346799; calls by dose curve; note: nearly all actives have a fitted effect of over 45% in size)
Outline: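 Counter screen for cytotoxicity: compound-treated PR-UAS-bla HEK293T cells (16 hr, 37C, 5% CO2) were assayed with CellTiter-Glo, luminescence measured after 30 min at room temperature.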

[19] = biological target: Thyrotropin-releasing hormone receptor (Homo sapiens) (UniProt P34981); assay: qHTS assay to identify small molecule antagonists of the thyrotropin-releasing hormone receptor (TRHR) signaling pathway (AID 1346877; active = well fitted inhibition curve with a large enough effect in the repeat runs, not every such curve was filed as active; note: series mostly up to about 51 µM)
Outline: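 HEK293/TRHR cells, 18 h, 37 °C; Ca2+ dye 2 h; cpd 5 min RT; TRH 1 nM final; fluorescence read 3 min, 1 s intervals; 15 concs, triplicate.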

[20] = Human pregnane X receptor (PXR) small molecule agonists, qHTS cell viability counter screen (AID 1346977); note: nearly all actives have a fitted effect of over 50% in size
Outline: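 Measures live-cell protease fluorescence (CellTiter-Fluor) in PXR-Luc HepG2 cells treated 24hr with compounds at 37C. Cells had 5hr to attach before pin transfer of DMSO solutions.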

Measured: Potency

Cc1ccc(-c2ncc(Cl)cc2-c2ccc(S(C)(=O)=O)cc2)cn1
not listed: [17] | [18] | [19] | [20]
inactive: all other assays above

CCOCC(C)O (stereo not drawn)
not listed: [5]
inactive: all other assays above

CCCO[Si](OCCC)(OCCC)OCCC
not listed: [5] | [16]
inactive: all other assays above

CCCCCCCCCC[N+](C)(C)[O-]
not listed: [6] | [8] | [9] | [12] | [17]
inactive: all other assays above

CC(=O)O[C@@]12CO[C@@H]1C[C@H](O)[C@@]1(C)C(=O)[C@H](O)C3=C(C)[C@@H](OC(=O)[C@H](O)[C@@H](NC(=O)OC(C)(C)C)c4ccccc4)C[C@@](O)([C@@H](OC(=O)c4ccccc4)[C@H]21)C3(C)C
not listed: [8] | [9] | [12] | [16] | [18] | [19]
inactive: all other assays above

CC[N+](CC)(CC)CCOc1cccc(OCC[N+](CC)(CC)CC)c1OCC[N+](CC)(CC)CC
not listed: [7] | [16] | [19]
inactive: all other assays above

CC1(C)OC[C@@H](COC(=O)CCc2ccc(OC[C@@H](O)CNCCNC(=O)N3CCOCC3)cc2)O1
not listed: [9] | [12] | [16]
inactive: all other assays above

O=C(CO)[C@@H](O)[C@H](O)[C@@H](O)CO
not listed: [5]
inactive: all other assays above

CC(=O)N1C[C@H](O)C[C@H]1C(=O)O
not listed: [11] | [20]
inactive: all other assays above

CCNC(=O)[C@@H]1CCCN1C(=O)[C@H](CCCN=C(N)N)NC(=O)[C@H](CC(C)C)NC(=O)CNC(=O)[C@H](Cc1ccc(O)cc1)NC(=O)[C@H](CO)NC(=O)[C@H](Cc1c[nH]c2ccccc12)NC(=O)[C@H](Cc1cnc[nH]1)NC(=O)[C@@H]1CCC(=O)N1 ([pGlu]HWSYGLRP-NHEt)
not listed: [5] | [16] | [19] | [20]
inactive: all other assays above

[K+]
not listed: [5] | [20]
inactive: all other assays above

Cc1ccc(-c2ccccc2C#N)cc1
not listed: [6] | [18]
inactive: all other assays above

[O-][n+]1cccc(CO)c1
not listed: [5] | [16] | [20]
inactive: all other assays above

O=C(O)CCSCCC(=O)O
not listed: [16] | [19]
inactive: all other assays above

CC(C)C1CCC(O)CC1 (stereo not drawn)
not listed: [6] | [7] | [19]
inactive: all other assays above

C=CCCCCCCCCC(=O)OCC
not listed: [5] | [16] | [19] | [20]
inactive: all other assays above
